# Rows were chosen to be rich in hits. Some 10% of all compounds tested hit in one or more screens of this group.
# G9a block: inhibitors of human histone lysine methyltransferase G9a | G9a H3K9 monomethylation, AlphaScreen, 2 h | Potency, µM (series often up to 102 µM), actives largely listed as inhibitors | 8.8% of 350,000 active | AID 504332; note: nearly all actives have a fitted effect of over 75% in size
# Target sequence (Q96KQ7 913-1193 limits assumed): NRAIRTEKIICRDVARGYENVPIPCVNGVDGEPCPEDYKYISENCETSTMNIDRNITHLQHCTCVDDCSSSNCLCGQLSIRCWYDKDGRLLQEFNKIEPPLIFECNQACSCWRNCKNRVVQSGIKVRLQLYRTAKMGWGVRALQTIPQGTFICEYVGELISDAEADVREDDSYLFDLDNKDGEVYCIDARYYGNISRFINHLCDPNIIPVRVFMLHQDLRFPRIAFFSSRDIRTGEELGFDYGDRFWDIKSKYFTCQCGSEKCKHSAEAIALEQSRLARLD
#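 Compounds were preincubated with 20 nM G9a for 15 min, after which biotinylated H3K9 peptide (500 nM) and SAM (20 uM) started a 2 h room-temperature reaction. Monomethylated product was quantified by antibody-based AlphaScreen chemiluminescence.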
# Sfp PPTase inh: blocks B. subtilis Sfp PPTase activity | Q9F4F7 | Biochemical Sfp PPTase activity, qHTS | Potency, µM, hits mostly inhibitors | 3.5% of 310,000 active | AID 1490;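 note: the enzyme is Sfp with the accession as filed and its product quenches rhodamine fluorescence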
#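 Sfp 15 nM + cpd, 15 min RT; start w/ rhodamine-CoA 5 uM, BHQ-2-YbbR 12.5 uM (final); 50 mM Hepes pH 7.6, 10 mM MgCl2, 0.01% NP-40, 0.01% BSA; read 525/598 nm at 0 and 30 min.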
# PLK1 PBD block: blocks phosphopeptide binding to human PLK1 polo-box domain. 2.8% of 360,000 active. Plk1 PBD binding of FITC phosphopeptide, fluorescence polarization. AID 720504. P53350. Potency, µM, hits mostly inhibitors; note: series mostly up to about 57 µM; nearly all actives have a fitted effect of over 65% in size
# Mm-Cpn inhibitor: blocks the Methanococcus maripaludis chaperonin Mm-Cpn; purified Mm-Cpn ATPase, ADP Transcreener TR-FRET; Potency, µM (doses to about 76.9 µM), hits mostly inhibitors; 0.031% of 330,000 active; note: nearly all actives have a fitted effect of over 80% in size
#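 ATPase read-out: TR-FRET ADP immunoassay (anti-ADP Eu cryptate vs ADP-d2), ex 320 nm, em 590/665 nm; signal drops as ADP forms. Enzyme 25 nM, ATP 10 uM, 30 min at 37°C after 10 min compound preincubation.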
# VDR inhibitor: inhibitors of human vitamin D receptor; P11473; VDR-SRC2-3 peptide fluorescence polarization, 2 h; Potency, µM, most hits filed as inhibitors; 0.93% of 400,000 active; AID 504847
#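 VDR–SRC2-3 interaction, FP format. Cmpds 23 nl via pintool, brief spin, 2 h ambient incubation.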
# CCT modulator: changes cytosolic chaperonin activity | purified chaperonin ATPase assay, HTRF ADP detection, 30 min | activity change, % (no concentration beside the values), hits read low | 0.3% of 360,000 active; in the data active = activity change below about -30%
#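 Enzyme 40 or 20 nM (batch-dependent) in Tris pH 7.4/KCl/MgCl2/DTT; cpd 76 uM single point; ATP 10 uM; 30 min 37 °C; Transcreener ADP HTRF detection, 30 min RT; ratio 665/615.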
# Hits are given with their value; 0 = inactive; ? = inconclusive; - = no result shown; [ ] = dose if it differs, or a comment. Unless noted, calls come from the whole dose curve; as a rule, active = well fitted curve in the direction sought with a large enough effect; inconclusive = small, poorly fitted or top-dose-only effect, or another doubt; inactive = no such curve, though single readings can be large; an effect the other way counts as inactive or inconclusive.
SMILES,G9a block,Sfp PPTase inh,PLK1 PBD block,Mm-Cpn inhibitor,VDR inhibitor,CCT modulator
CCOC(=O)c1c(C)[nH]c(N=Nc2cc(C(=O)O)cc(C(=O)O)c2)c1C,0,0,0,0,0,0
COc1ccc(N2CCN(C(=O)C3CCN(S(=O)(=O)c4cn(C)cn4)CC3)CC2)cc1,0[12.7 µM],-,-,-,0,-
O=C(c1ccc(NC(=S)NCc2ccco2)cc1)N1CCCCC1,50.1µM,?,0,0,0,0
COc1cc(/C=C2/SC(=S)N(CC(=O)O)C2=O)ccc1OC(=O)c1ccco1,45µM,0,0,0,0,0
O=C(N=C1c2ccccc2CN1c1ccc(F)c(F)c1)c1cccnc1,0,0,0,0,0,0
O=C(c1cc(C(F)(F)F)cc(C(F)(F)F)c1)N1CCC2(CC1)CCN(c1ccccn1)CC2,0[12.7 µM],0,-,-,0,-
CCOC(=O)N1CCN(C(=O)c2oc3ccc(S(=O)(=O)N4CCOCC4)cc3c2C)CC1,0[12.7 µM],0,0,0,0,0
CN1CCN(CCOc2ccc(Cc3ccccc3)cc2)CC1,?,0,0,0,0,0
CN1/C(=C/C(=S)NC(=O)C2CCC2)C(C)(C)c2ccccc21,40µM,?,0,0,0,0
O=C(CN1CCCc2ccccc21)N/N=C/c1ccc(O)cc1O,79µM,0,0,0,0,0
CCN(CC)c1c([N+](=O)[O-])c(=O)n(C)c2ccccc12,0,0,0,0,0,0
O=C(O)/C=C\C(=O)Nc1ccc(N2CCN(c3ccc(Cl)cc3)CC2)cc1,10µM,0,0,0,?,0
Nc1nc(CSc2nc3ccccc3[nH]2)cs1,?,44.7µM,0,0,0,0
CSc1cccc(N2C(=O)C3CCCN3C2=S)c1 (stereo not drawn),71µM,0,11µM,0,0,0
COc1ccc(C(=O)N2CCN(Cc3ccccc3)CC2)cc1[N+](=O)[O-],0,0,0,0,0,0
CCN1CCN(c2cc(C)c3cc(NC(=S)N4CCC5(CC4)OCCO5)ccc3n2)CC1,?,0,0,0,0,0
O=C(Cc1ccc(Cl)cc1)NNS(=O)(=O)c1ccc([N+](=O)[O-])cc1,0,0,0,0,0,0
CC1NC(C(=O)O)Cc2c1[nH]c1ccccc21 (stereo not drawn),0,0,-,-,0,-
CCOC(=O)n1c(=O)n(Cc2ccccc2Cl)c2ccccc21,0,0,0,0,0,0
COc1ccc(CCNc2ccc(N3C(=O)CC(C)C3=O)cc2[N+](=O)[O-])cc1OC (stereo not drawn),31.6µM,0,0,0,0,0
O=C1NC(=S)N/C1=C\c1ccccc1OCc1ccc(C(=O)O)cc1,-,0,0,0,0,0
CC(=O)/C(C#N)=C1\NC(=O)C(Cc2ccccc2C)S1 (stereo not drawn),20µM,0,0,0,0,0
CCNC(=O)CCn1nc(-c2ccc(C)cc2)c2ccccc2c1=O,0,0,30µM,0,0,0
CCCCN(C)c1nc2c(S(=O)(=O)c3ccc(CC)cc3)nnn2c2ccc(Cl)cc12,0,-,-,-,0,-
CC1=NN(c2nc(-c3ccc(C)cc3)cs2)C(=O)C1N=Nc1cccc(O)c1 (stereo not drawn),40µM,0,4.7µM,0,79µM,0
SMILES,G9a block,Sfp PPTase inh,PLK1 PBD block,Mm-Cpn inhibitor,VDR inhibitor,CCT modulator
CCN(CC)CCCN1C(=O)C(=O)/C(=C(/O)c2ccc(OC)cc2)C1c1ccco1 (stereo not drawn),-,-,0,-,0,0
COC(=O)c1ccc(C2/C(=C(/O)c3ccc(OC)cc3)C(=O)C(=O)N2Cc2ccco2)cc1 (stereo not drawn),45µM,22µM,0,0,0,0
C=CCNc1oc(Cc2cccc3ccccc23)nc1C#N,50µM,0,0,0,0,0
CC(C)C(c1nnnn1C1CCCCC1)N1CCc2ccccc2C1 (stereo not drawn),?,0,0,0,0,0
COc1cccc(Cn2c(=O)c(-c3cn(C)c4ccccc34)nc3cnc(N4CCNCC4)nc32)c1,0[0.501 µM],?,-,-,0,-
CCCCN(CC)C(=O)CSc1c2c(nc3ccc(Cl)cc13)CCCC2,0,-,-,-,?,-
CC(C)(C)c1ccc(S(=O)(=O)/C=C\C#N)cc1,-,44.7µM,-,-,2µM,-
Cc1nnc(C)c2c(C)n(-c3ccc(Cl)c(N)c3)c(C)c12,56µM,0,0,0,0,0
CC(=O)c1cccc(NC(=S)NNC(=O)c2ccco2)c1,35.5µM,0,0,0,0,0
CCn1nnc(NC(=S)NC(=O)c2ccc(-c3cccc(Cl)c3)o2)n1,?,50µM,21µM,0,0,0
O=C(NCc1ccccc1OC(F)(F)F)C1CCC(=O)N(Cc2ccccn2)C1 (stereo not drawn),0,0,12µM,0,?,0

# Screening results deposited in PubChem BioAssay by National Center for Advancing Translational Sciences (NCATS).
